The results in this text go back to the supplement of paper PMC12350171.

What all share (details): 20 µM
The test system of one assay is P. vulgatus RND KO. Kind of assay: growth AUC normalised to DMSO control (median) (fraction of control); higher = less growth inhibition, active = hit call of the paper. Put shortly:
(§1)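 In 96-well plates of mGAM seeded at OD578 0.01, strains that had been passaged twice overnight without oxygen were exposed to approved-drug library compounds at 20 μM with 1% DMSO. Hourly OD578 readings were taken for 24 h in an anaerobic incubator. The trapezoidal-rule area under the curve, with curves truncated at entry into stationary phase, was expressed relative to same-plate vehicle wells as the median of three biological replicates.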

Another assay relates to P. vulgatus WT. Described as above. The procedure, abridged: as §1
The subject of assay [1] is S. enterica typhimurium WT. The description is as above. Put shortly:
as §1

Assay [2] concerns S. enterica typhimurium tolC KO. The description is as above. Put shortly: as §1
The test system of assay [3] is Haemophilus parainfluenzae. Kind of assay: growth AUC normalised to DMSO control (fraction of control); higher = less growth inhibition, active = hit call of the paper. Put shortly: (§2)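 Three biological replicates were carried out, with OD578 read hourly for 24 h. Before inoculation at a starting OD578 of 0.01, pathogens were passaged anaerobically twice; plates were pre-reduced mGAM containing 20 μM compound and 1% DMSO, sealed with breathable membranes, and the Haemophilus parainfluenzae medium carried added hemin and NAD. Area under each growth curve was calculated by the trapezoidal rule up to the exponential-to-stationary transition and normalised to DMSO controls on the same plate.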

Assay [4] has as its system Salmonella enterica typhimurium. The assay is described as above. The procedure, abridged:
as §2

In the next assay the test system is Shigella flexneri. The assay is described as above. The procedure, abridged:
as §2

A further assay relates to Vibrio cholerae. The assay is described as above. Put shortly: as §2
Assay [5] has as its system Yersinia pseudotuberculosis. The assay is described as above. The procedure, abridged: as §2

Structures can show the parent of a compound that is named as a salt. Values without a mark were called inactive.
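Wherever growth AUC normalised to DMSO control (median) is given: active when median AUC fell below 0.1.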

For the molecule `N#Cc1nn(-c2c(Cl)cc(C(F)(F)F)cc2Cl)c(N)c1[S+]([O-])C(F)(F)F` (stereo not drawn) [Fipronil], the “growth AUC normalised to DMSO control” value was 0.985 with P. vulgatus RND KO, 0.906 in the assay with P. vulgatus WT, 1.01 in assay [1] and 0.903 in assay [2].

Regarding `NCC1(CC(=O)O)CCCCC1` [Gabapentin], the “growth AUC normalised to DMSO control” value is 0.891 in assay [3]; 1.01 in [4]; 1.05 in the assay on Shigella flexneri; 1.03 with Vibrio cholerae; 1.01 in assay [5]; 1.04 in the assay with P. vulgatus RND KO. Also, the entries for the “growth AUC normalised to DMSO control” value (in the assay with P. vulgatus WT; in assay [1]; in [2]) were 1.04, 1.01 and 1.01, respectively.

On to `COC[C@@H](NC(C)=O)C(=O)NCc1ccccc1` [Lacosamide], for which the “growth AUC normalised to DMSO control” value in the assay on P. vulgatus RND KO was 0.998; in the assay with P. vulgatus WT it was 1; in assay [1] it was 0.987; in [2], 1.

In the case of `CC(C)C[C@H]1C(=O)N2CCC[C@H]2[C@]2(O)O[C@](NC(=O)[C@@H]3C=C4c5cccc6[nH]c(Br)c(c56)C[C@H]4N(C)C3)(C(C)C)C(=O)N12` [Bromocryptine mesylate], the “growth AUC normalised to DMSO control” value in assay [3] was 1; in assay [4], 1; in the assay with Shigella flexneri, 0.996; in the assay on Vibrio cholerae, 0.996; in [5], 1.03; in the assay with P. vulgatus RND KO, 1.01. Further, the “growth AUC normalised to DMSO control” value is 1.03 in the assay with P. vulgatus WT, 1.02 in assay [1] and 0.994 in [2].

Consider `C=CC[C@]1(O)CC[C@H]2[C@@H]3CCC4=CCCC[C@@H]4[C@H]3CC[C@@]21C` [Allylestrenol], for which the “growth AUC normalised to DMSO control” value was 0.959 in the assay on P. vulgatus RND KO, 0.925 in the assay with P. vulgatus WT, 1.02 in assay [1] and 1.01 in assay [2].

Consider `CCCCCC[C@H]1C(=O)O[C@H](C)[C@H](NC(=O)c2cccc(NC=O)c2O)C(=O)O[C@@H](C)[C@@H]1OC(=O)CC(C)C` [Antimycin A], for which the “growth AUC normalised to DMSO control” value with P. vulgatus RND KO was 1.03; with P. vulgatus WT it was 1.05; in assay [1], 1.01; in assay [2] it was 1.01.

As to `CC[C@@H](C(=O)[C@@H](C)[C@@H](O)[C@H](C)[C@@H]1O[C@@H]([C@@H](CC)C(=O)O)CC[C@@H]1C)[C@H]1O[C@]2(C=C[C@@H](O)[C@]3(CC[C@@](C)([C@H]4CC[C@](O)(CC)[C@H](C)O4)O3)O2)[C@H](C)C[C@@H]1C` [Salinomycin sodium], the “growth AUC normalised to DMSO control” value is 0.00978 (active) in the assay with P. vulgatus RND KO, 0.00987 (active) in the assay on P. vulgatus WT, 1.01 in assay [1] and 0.781 in assay [2].

Take `CC(N)C(O)c1ccccc1` (stereo not drawn) [Phenylpropanolamine hydrochloride]: the “growth AUC normalised to DMSO control” value is 1.07 in [3]; 1.03 in the assay with Shigella flexneri; 1.01 in the assay on Vibrio cholerae; 0.972 in assay [5]; 1.03 in the assay with P. vulgatus RND KO; 1.02 in the assay with P. vulgatus WT. For the same molecule, the “growth AUC normalised to DMSO control” value in assay [1] and in assay [2] was 1.01 each time.

As to `CN(C)C(=O)Oc1ccc[n+](C)c1` [Pyridostigmine iodide], the “growth AUC normalised to DMSO control” value in [3] is 0.994; in assay [4] it was 1; with Shigella flexneri it was 1.03; in the assay with Vibrio cholerae, 1.02; in assay [5], 0.992; in the assay on P. vulgatus RND KO it was 1. The results for the “growth AUC normalised to DMSO control” value (with P. vulgatus WT; in assay [1]; in assay [2]) were 1.03, 1.01 and 0.991, respectively.

On to `CCN(CC)CCOC(=O)C(O)(c1ccccc1)c1ccccc1` [Benactyzine hydrochloride], for which the “growth AUC normalised to DMSO control” value in the assay on P. vulgatus RND KO was 0.979; with P. vulgatus WT it was 0.997; in [1], 1.01; in assay [2], 1.

In the case of `CC(C)C[C@H](CN)CC(=O)O` [Pregabalin], the “growth AUC normalised to DMSO control” value in the assay on P. vulgatus RND KO is 0.971; in the assay on P. vulgatus WT, 0.976; in assay [1], 0.991; in assay [2], 0.989.

On to `CN1C(=O)COc2c(C(=O)NC3CN4CCC3CC4)cc(Cl)cc21` (stereo not drawn) [Azasetron hydrochloride], for which the “growth AUC normalised to DMSO control” value with P. vulgatus RND KO is 1.02; in the assay with P. vulgatus WT it was 1.04; in [1] it was 1.01; in assay [2], 1.01.

Turning to `NCC(CC(=O)O)c1ccc(Cl)cc1` (stereo not drawn) [Baclofen], the “growth AUC normalised to DMSO control” value in assay [3] is 1.04; in assay [4], 1.01; in the assay on Shigella flexneri, 1.01; with Vibrio cholerae, 1.01; in assay [5] it was 0.992; in the assay with P. vulgatus RND KO it was 1.02. The “growth AUC normalised to DMSO control” value with P. vulgatus WT was 1.07; in assay [1] it was 1.02; in [2], 0.999.

Turning to `c1ccc2c(c1)Nc1ccccc1S2` [Phenothiazine], the “growth AUC normalised to DMSO control” value in the assay with P. vulgatus RND KO is 1.01; in the assay with P. vulgatus WT, 1.01; in [1] it was 0.972; in assay [2], 0.945.

For the molecule `Nc1nc(N)nc(NC2CC2)n1` [Cyromazine], the “growth AUC normalised to DMSO control” value is 0.998 with P. vulgatus RND KO, 1.01 in the assay on P. vulgatus WT, 1 in assay [1] and 0.988 in assay [2].

Take `CC(C)=CC1C(C(=O)OCc2cccc(Oc3ccccc3)c2)C1(C)C` (stereo not drawn) [Phenothrin]: the “growth AUC normalised to DMSO control” value is 1.01 with P. vulgatus RND KO, 1.01 in the assay with P. vulgatus WT, 0.998 in [1] and 1.01 in assay [2].
